Screening results as filed in PubChem.
Rows were chosen to be rich in hits. Some 27% of all compounds tested hit in one or more screens of this group.
CYP2C9 inhib = human CYP2C9 inhibition; P11712; CYP2C9 Supersomes, luciferin-H conversion, luminescence; inhibition, % at 5 µM; hit rate 20% among 96,000; AID 777;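 active = blocking of liver enzyme CYP2C9 beyond about 50% at 5 µM, limit read from the data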
CYP2C19 activ = activators of human cytochrome P450 2C19. P33261. recombinant CYP2C19, luciferin-H EGE luminescence; active compounds read high; 0 = fully inhibited enzyme, 1 = untreated enzyme. activation factor at 5 µM. 96,000 tested, under 10 active;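 active = activation factor of at least 2 at 5 µM in the primary screen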;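 also: 0 = wells with 2.5 mM tranylcypromine and 1 = vehicle-only wells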
Target sequence (P33261 whole entry, looked up): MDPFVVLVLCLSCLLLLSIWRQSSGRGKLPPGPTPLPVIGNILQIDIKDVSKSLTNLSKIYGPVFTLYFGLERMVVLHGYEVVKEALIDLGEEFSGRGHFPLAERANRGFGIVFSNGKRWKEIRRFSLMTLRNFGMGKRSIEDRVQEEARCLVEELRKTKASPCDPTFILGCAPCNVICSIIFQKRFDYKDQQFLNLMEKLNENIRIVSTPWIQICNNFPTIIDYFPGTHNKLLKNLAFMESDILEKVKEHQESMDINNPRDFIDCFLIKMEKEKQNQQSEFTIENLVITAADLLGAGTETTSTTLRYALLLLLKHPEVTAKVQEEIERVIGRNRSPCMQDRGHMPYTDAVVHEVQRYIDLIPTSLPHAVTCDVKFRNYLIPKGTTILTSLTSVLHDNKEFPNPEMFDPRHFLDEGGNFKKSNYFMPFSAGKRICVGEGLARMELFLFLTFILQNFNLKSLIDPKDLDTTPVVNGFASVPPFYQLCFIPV
CYP2C19 inhib = inhibitors of human CYP2C19; P33261; CYP2C19 Supersomes, luciferin-H EGE luminescence, 30 min; AID 778; inhibition, % at 5 µM; hit rate 21% among 96,000;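 active = CYP2C19 inhibition above a set limit at 5 µM in the primary screen, cut at about 50% in these data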;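 also: plate controls were negative control wells for no effect and 2.5 mM tranylcypromine positive control for full effect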
sEH act = increases human soluble epoxide hydrolase activity; purified human sEH enzymatic activity, activator screen; activation, % at 2 µM; hit rate 0.04% among 91,000; AID 717; in the data active = activation above about 37%
sEH inh = blocks human soluble epoxide hydrolase activity. recombinant human sEH enzymatic activity assay. P34913. hit rate 0.34% among 91,000. inhibition, % at 2 µM; in the data active = inhibition above about 80%
CYP2C9 activ = CYP2C9 (human) activation; recombinant CYP2C9, luciferin-H conversion, luminescence; active compounds read high; factor 1 = untreated enzyme, 0 = blocked; P11712; hit rate 1.4% among 96,000; AID 1024; activation factor at 5 µM;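 active = activation factor of 2 or more for CYP2C9 at a 5 µM dose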;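 also: 0 = sulfaphenazole-blocked wells and 1 = vehicle-only wells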
* hit, by the source's call.

Screening CCOC(=O)C1=C(N)OC2=C(C(=O)CCC2)C1c1cccnc1 (stereo unspecified) returned CYP2C9 inhib 6.8, CYP2C19 activ 0.8, CYP2C19 inhib 22.5 and CYP2C9 activ 0.9.
`Cc1cc2nc(C(F)(F)F)[nH]c(=O)n2n1` gave CYP2C9 inhib -9.9, CYP2C19 activ 1, CYP2C19 inhib -4.3 and CYP2C9 activ 1.1.
Screening COc1ccc(C(NC(=O)CNC(C)=O)C(=O)Nc2ccc3c(c2)OCCO3)cc1 (stereo unspecified) returned CYP2C9 inhib 5.3, CYP2C19 activ 0.8, CYP2C19 inhib 16.1, sEH act -18.4, sEH inh 19.9 and CYP2C9 activ 0.9.
For O=C(CCC1CCCC1)Nc1ccon1 the results were CYP2C9 inhib 11.9, CYP2C19 activ 0.7, CYP2C19 inhib 25.8, sEH act 3.6, sEH inh -2.3 and CYP2C9 activ 0.9.
Cc1ccccc1-n1ccnc1SCC(=O)O was read as CYP2C9 inhib 27.1, CYP2C19 activ 0.8, CYP2C19 inhib 22.6, sEH act 7.7, sEH inh -9.7 and CYP2C9 activ 0.7.
For CCOc1ncccc1C(=O)OCC(=O)Nc1cc(C(=O)OC)ccc1C(=O)OC the results were CYP2C9 inhib 16.2, CYP2C19 activ 1, CYP2C19 inhib -2.0 and CYP2C9 activ 0.8.
Cc1ccc(S(=O)(=O)/C(C#N)=C/c2c(N3CCC(C(N)=O)CC3)nc3c(C)cccn3c2=O)cc1 was read as CYP2C9 inhib 80.5*, CYP2C19 activ 0.7, CYP2C19 inhib 32.8, sEH act 3.0, sEH inh -3.0 and CYP2C9 activ 0.2.
For C=CCn1c(SCC(=O)Nc2cc(C)ccc2C)nnc1-c1cnccn1 the results were CYP2C9 inhib 3.1, CYP2C19 activ 0.2, CYP2C19 inhib 83.2*, sEH act -0.1, sEH inh -1.2 and CYP2C9 activ 1.
Screening CC(C)CCn1c(SCCN2CCOCC2)nc2c1c(=O)[nH]c(=O)n2C returned CYP2C9 inhib 85.3*, CYP2C19 activ 0.8, CYP2C19 inhib 17.9, sEH act 13.6, sEH inh -14.8 and CYP2C9 activ 0.1.
O=C(Nc1nccs1)c1ccc(S(=O)(=O)NCc2cccs2)cc1 was read as CYP2C9 inhib 69.8*, CYP2C19 activ 0.6, CYP2C19 inhib 35.8, sEH act -8.3, sEH inh 7.8 and CYP2C9 activ 0.3.
For CCOC(=O)c1c(C)[nH]c(N=Nc2ccccc2C)c1C the results were CYP2C9 inhib 95.3*, CYP2C19 activ 0.2, CYP2C19 inhib 83.4*, sEH act 1.7, sEH inh -3.5 and CYP2C9 activ 0.
`O=C(Cn1nc(C(F)(F)F)c2c1CCC2)NCc1ccc(Cl)cc1` gave sEH act 9.2 and sEH inh -3.7.
O=S(=O)(c1ccc2c(c1)OCCO2)N1CCC(c2nc3ccccc3[nH]2)CC1 was read as CYP2C9 inhib -56.9, CYP2C19 activ 0.4, CYP2C19 inhib 63.2*, sEH act -29.8, sEH inh 29.0 and CYP2C9 activ 1.6.
`Cc1cc2cc(CN(CCCO)S(=O)(=O)c3cccc4nsnc34)c(=O)[nH]c2cc1C` gave CYP2C9 inhib 92.8*, CYP2C19 activ 1, CYP2C19 inhib 2.8, sEH act -15.6, sEH inh 14.3 and CYP2C9 activ 0.1.
Screening CCOC(=O)C(CC)Sc1nc2c(c(=O)[nH]c(=O)n2C)n1CCc1ccccc1 (stereo unspecified) returned CYP2C9 inhib 78.2*, CYP2C19 activ 0.4, CYP2C19 inhib 60.0*, sEH act -3.2, sEH inh 3.2 and CYP2C9 activ 0.2.
Cc1ccc(C(=O)Nc2sc3c(c2C(=O)NCc2ccco2)CCCC3)cc1 was read as CYP2C9 inhib 65.1*, CYP2C19 activ 0.9, CYP2C19 inhib 8.5, sEH act 5.8, sEH inh -5.7 and CYP2C9 activ 0.3.
CCOC(=O)c1sc(NC(=O)c2ccc(S(=O)(=O)N(C)C)cc2)nc1C was read as CYP2C9 inhib -15.3, CYP2C19 activ 1, CYP2C19 inhib 1.9, sEH act -9.0, sEH inh 8.8 and CYP2C9 activ 1.2.
`COc1cccc(C2CC(c3ccccc3Cl)n3ncnc3N2)c1` (stereo unspecified) gave CYP2C9 inhib 51.5*, CYP2C19 activ 0, CYP2C19 inhib 97.4* and CYP2C9 activ 0.5.
CCOC(=O)N1CCC(NC(=O)C2CCN(S(=O)(=O)c3cccs3)CC2)CC1 was read as CYP2C9 inhib 22.0, CYP2C19 activ 0.9, CYP2C19 inhib 8.7, sEH act 4.2, sEH inh -2.8 and CYP2C9 activ 0.8.
Screening FC(F)Sc1ccc(NC(=S)NCC2CCCCC2)cc1 returned CYP2C9 inhib -27.8, CYP2C19 activ 0, CYP2C19 inhib 95.9*, sEH act -36.6, sEH inh 36.6 and CYP2C9 activ 1.3.
`CCS(=O)(=O)N1Cc2ccccc2CC1C(=O)N1CCN(c2cccc(C)c2C)CC1` (stereo unspecified) gave CYP2C9 inhib 58.4*, CYP2C19 activ 0.4, CYP2C19 inhib 63.8*, sEH act -8.4, sEH inh 8.6 and CYP2C9 activ 0.4.
O=C(CC(SCCO)c1ccc2c(c1)OCO2)c1ccco1 (stereo unspecified) was read as CYP2C9 inhib 71.6*, CYP2C19 activ 0, CYP2C19 inhib 97.9* and CYP2C9 activ 0.3.
`Cn1c(C(=O)N2CCCC(C(=O)O)C2)cc2sccc21` (stereo unspecified) gave CYP2C9 inhib 4.5, CYP2C19 activ 1, CYP2C19 inhib 1.0, sEH act 10.7, sEH inh -9.9 and CYP2C9 activ 1.
CCC(=O)Oc1ccc(-c2nc(-c3cccnc3)no2)cc1 was read as CYP2C9 inhib 69.5*, CYP2C19 activ 0.3, CYP2C19 inhib 67.8*, sEH act 0.8, sEH inh 2.2 and CYP2C9 activ 0.3.
Screening Cc1ccc(-n2nc3c(c2NC(=O)c2cccs2)CSC3)cc1 returned CYP2C9 inhib 71.8*, CYP2C19 activ 0.8, CYP2C19 inhib 22.0, sEH act 8.7, sEH inh -9.2 and CYP2C9 activ 0.3.
CCOC(=O)N1CCN(C(=O)CSc2nnc(-c3ccc(C)c(C)c3)o2)CC1 was read as CYP2C9 inhib 18.2, CYP2C19 activ 1.1, CYP2C19 inhib -8.8, sEH act 4.5, sEH inh -3.8 and CYP2C9 activ 0.8.
`Cc1cc(Cl)ccc1Oc1nccc(N(C)C)c1C#N` gave CYP2C9 inhib 61.4*, CYP2C19 activ 0.8, CYP2C19 inhib 23.8, sEH act 5.3, sEH inh -5.8 and CYP2C9 activ 0.4.
CCC1=C/C(=C/N(C)c2ccccc2)C(=O)S1 was read as CYP2C9 inhib 13.1, CYP2C19 activ 0.9, CYP2C19 inhib 8.9, sEH act -0.7, sEH inh 1.2 and CYP2C9 activ 0.9.
For Cc1cccc2cc(CN(Cc3ccco3)C(=O)N3CCCC3)c(=O)[nH]c12 the results were CYP2C9 inhib 0.7, CYP2C19 activ 1, CYP2C19 inhib -1.6 and CYP2C9 activ 1.
`CCN1CCN(C(=O)C2CCC(CNS(=O)(=O)c3ccccc3)CC2)CC1` (stereo unspecified) gave CYP2C9 inhib -41.1, CYP2C19 activ 1.2, CYP2C19 inhib -24.2, sEH act 6.8, sEH inh -9.9 and CYP2C9 activ 1.4.
